Compound activity (PubChem BioAssay)
ATG4B inhibitor: ATG4B protease inhibitors, primary screen, biochemical, fluorescence, uHTS; Cysteine protease ATG4B (Homo sapiens), Q9Y4P1; ATG4B cleavage of LC3-PLA2, NBD-HPC fluorescence, 1 h; inhibition, % at 8.33 µM; actives 0.51% (n = 340,000); AID 504462, 2011; in the data active = inhibition above about 40%
Target sequence (Q9Y4P1 whole entry, looked up): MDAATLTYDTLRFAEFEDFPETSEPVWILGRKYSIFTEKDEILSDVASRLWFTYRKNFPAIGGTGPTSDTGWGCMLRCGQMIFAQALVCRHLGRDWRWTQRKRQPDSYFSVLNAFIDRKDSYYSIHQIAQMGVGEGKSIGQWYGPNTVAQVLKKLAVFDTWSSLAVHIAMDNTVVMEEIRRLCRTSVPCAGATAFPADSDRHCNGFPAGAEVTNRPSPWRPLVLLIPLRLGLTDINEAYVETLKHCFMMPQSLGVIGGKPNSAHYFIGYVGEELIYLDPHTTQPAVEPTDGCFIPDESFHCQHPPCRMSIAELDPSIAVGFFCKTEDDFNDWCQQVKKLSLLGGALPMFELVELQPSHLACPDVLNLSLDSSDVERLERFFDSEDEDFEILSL
PP5 inh: PP5 phosphatase inhibitors, primary screen, biochemical, fluorescence. AID 1987, 2009. inhibition, % at 6.7 µM. actives 0.18% (n = 320,000). purified PP5c, OMFP substrate fluorescence. Serine/threonine-protein phosphatase 5 (Homo sapiens), P53041;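 active = inhibition above the campaign's mean inhibition across all tested compounds plus 3 SD, cut at about 9.5% in these data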;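 note: 0% = DMSO only and 100% = 100 µM cantharidin control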
H9c2 protect: cardioprotection against H2O2-induced cell death, primary screen, uHTS, H9c2 cells, ATPLite luminescence | protection from H2O2 cell death, % at 20 µM | H9c2 cardiomyocytes, H2O2 injury protection, 2 h | actives 0.63% (n = 360,000) | AID 588492, 2011;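 active = compounds giving at least 50% protection of heart cells from peroxide-induced death in the single-dose screen, raw or plate-pattern-corrected value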;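 note: 0% = DMSO wells with peroxide and 100% = DMSO wells without peroxide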
PP1 counter: PP1-alpha phosphatase inhibitors, primary screen, counter-screen for PP5 inhibitor project, biochemical, fluorescence, OMFP substrate, single point; AID 2235, 2010; purified PP1alpha; actives 0.9% (n = 320,000); Serine/threonine-protein phosphatase PP1-alpha catalytic subunit (Homo sapiens), P62136; inhibition, % at 6.7 µM;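 active = inhibition above the mean inhibition of all tested compounds plus 3 SD, computed separately for each screening campaign, cut at about 15% in these data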
* = called active by the depositor; · = not tested or not shown. Sampled rows, rich in hits. Any-hit rate of the full collection: about 1.9%.

SMILES	ATG4B inhibitor	PP5 inh	H9c2 protect	PP1 counter
COc1ccc(-n2c(/C=C/c3ccc(O)c(OC)c3)nc3ccccc3c2=O)cc1	11	0	88*	1
O=c1c2ccccc2nc(CSc2ncnc3nc[nH]c23)n1-c1ccc(Cl)c(Cl)c1	-8	1	68*	-3
COc1ccc(-n2c(-c3ccc(C)cc3)nc3ccccc3c2=O)cc1	24	2	6	1
CC(=O)OC1C(=O)OCC23CCC4(C)OC4C2OC2CC(OC(=O)C=CC=CC(=O)OCCC1C)C3(C)C21CO1 (stereo not given)	6	·	56*	·
CCn1nc(-c2cccs2)nc2c(=O)n(C)c(=O)nc1-2	86*	·	-23	·
COc1ccccc1OP(=O)(Nc1cccnc1)Oc1ccccc1OC	-2	0	60*	-3
O=C(Nc1ccccc1)c1c(O)[nH]c(=O)[nH]c1=O	-9	1	2	0
O=c1c2ccccc2nc(-c2cccs2)n1-c1ccccc1	9	3	4	-3
CCOC(=O)c1cccc(C2=C(CNC(C)=O)[C@H]3CC[C@@H](C2)N3Cc2ccccc2)c1	·	·	-2	·
CCOC(=O)c1cccc(C2=C(CNC(=O)c3cccnc3)[C@H]3CC[C@@H](C2)N3Cc2ccccc2)c1	·	·	55*	·
O=c1c2ccccc2nc(/C=C/c2ccc(O)cc2)n1-c1ccc(O)cc1	-7	5	55*	2
CCOc1ccc2oc(C(=O)NN3C(C)CCCC3C)c(C)c2c1 (stereo not given)	-3	0	-12	-1
C=C1C(C)C2C(Cc3ccccc3)NC(=O)C23OC(=O)/C=C/C(O)CCCC(C)C/C=C/C3C1O (stereo not given)	-1	·	57*	·
COc1cccc(-n2c(/C=C/c3ccccn3)nc3ccccc3c2=O)c1	-2	·	17	·
O=C1NC(=S)N(c2ccccc2)C(=O)/C1=C/c1ccco1	59*	-1	-4	6
O=C(Nc1ccccc1)c1c(O)[nH]c(=S)[nH]c1=O	-1	-6	-3	16*
Cc1nc2ccccc2c(=O)n1-c1ccc(Cl)c(Cl)c1	1	-3	5	1
Cc1ccc(S(=O)(=O)N[C@@H](CCCCN)C(=O)CCl)cc1	-1	2	4	6
CC1CN1P1(=O)OCC(C)([N+](=O)[O-])CO1 (stereo not given)	3	·	1	·
CCC(c1nnnn1Cc1ccccc1)N1CCC(n2c(=O)[nH]c3ccccc32)CC1 (stereo not given)	·	·	51*	·
O=C(Cn1c(NCCCl)nc2ccccc21)c1ccc(Br)cc1	-16	-1	0	4
COc1ccc2c(c1)C(c1ccc(N(CCCl)CCCl)cc1)=NCC2	11	·	-14	·
CC(=Nc1ccccc1N)c1c(O)n(C)c(=O)n(C)c1=O	-2	-1	-1	-2
CC1=CC2OC3CC4OC(=O)C=CC=CC(C(C)O)OCC(O)C(C)CC(=O)OCC2(CC1O)C4(C)C31CO1 (stereo not given)	-2	·	8	·
COc1cccc(-n2c(/C=C/c3ccc(O)c(O)c3)nc3ccccc3c2=O)c1	5	4	72*	-2
SMILES	ATG4B inhibitor	PP5 inh	H9c2 protect	PP1 counter
C#C[C@@]1(O)CCC2C3CCC4=C/C(=N/OCC(=O)NC(CCC(N)=O)C(=O)O)CC[C@]4(C)C3CC[C@@]21C (stereo not given in full)	-5	2	0	-1
CN=C(SCC(=O)c1cccc(Cl)c1)c1c(O)n(C)c(=O)n(C)c1=O	1	-1	-2	0
NC(Cc1cc(O)c(O)cc1O)C(=O)O (stereo not given)	·	0	·	69*
CC1=CC2OC3CC4OC(=O)C=CC=CC(=O)OCCC(C)C(O)C(=O)OCC2(CC1O)C4(C)C31CO1 (stereo not given)	0	·	54*	·
COc1ccc(CNCCc2ccc3c(c2)OCO3)cc1Br	-1	1	0	1
CCC(C)N1C(=O)NC(=O)C2(Cc3c(ccc4ccccc34)N(C)C2)C1=O (stereo not given)	-16	6	69*	3
COc1cc(N2C(=O)CC(=O)NC2=O)cc(OC)c1OC	2	2	-1	-3
COc1ccc(CCNC(=O)c2c(N)n(CCN3CCOCC3)c3nc4ccccc4nc23)cc1OC	-66	4	57*	-1
COc1ccc(-n2c(/C=C/c3ccc(O)cc3)nc3ccccc3c2=O)cc1	36	0	53*	1
